Screening results as filed in PubChem BioAssay.
Rows were chosen to be rich in hits. Some 1.4% of all compounds tested hit in one or more screens of this group.
MCL1-BIM inh = inhibitors of MCL1 binding to BIM-BH3, primary screen, biochemical, fluorescence polarization; AID 2057, 2009; GST-MCL1 / FITC-Bim-BH3 fluorescence polarization; inhibition, % at 10.9 µM; Induced myeloid leukemia cell differentiation protein Mcl-1 (Homo sapiens), Q07820; 320,000 tested, 0.68% active;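 active = inhibition above the mean inhibition of all tested compounds plus 3 SD, set per campaign, cut at about 40% in these data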;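 also: 0% = DMSO wells and 100% = unlabeled Bim-BH3 peptide control; higher means more loss of mP so more displacement of Bim peptide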
Target sequence (Q07820 whole entry, looked up): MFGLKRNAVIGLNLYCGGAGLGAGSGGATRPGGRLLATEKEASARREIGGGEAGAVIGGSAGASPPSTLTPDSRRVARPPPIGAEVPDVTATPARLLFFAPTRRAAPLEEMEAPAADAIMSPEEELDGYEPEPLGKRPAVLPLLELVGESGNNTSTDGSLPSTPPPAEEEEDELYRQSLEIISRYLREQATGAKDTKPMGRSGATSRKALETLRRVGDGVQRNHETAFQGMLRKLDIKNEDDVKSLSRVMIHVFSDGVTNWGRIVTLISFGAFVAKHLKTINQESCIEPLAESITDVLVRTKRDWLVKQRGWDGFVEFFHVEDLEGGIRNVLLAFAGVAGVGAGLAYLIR
E coli Lon inh = inhibitors of E. coli Lon protease, primary screen, biochemical, fluorescence polarization. AID 602123, 2011. purified E. coli Lon protease. 360,000 tested, 0.42% active. inhibition, % at 7.94 µM. P0A9M0; in the data active = inhibition above about 13%, passing the limit was not always enough;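 also: 0% = enzyme with probe and DMSO and 100% = no enzyme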
Bcl-xL primary = inhibitors of human Bcl-xL, primary screen, biochemical, fluorescence polarization, HTS | inhibition, % at 10.9 µM | GST-Bcl-xL / FITC-Bim BH3 peptide fluorescence polarization | AID 2129, 2009 | 320,000 tested, 0.7% active;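 active = inhibition above the mean of all tested compounds plus 3 SD, cutoff set per campaign, cut at about 30% in these data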;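 also: 0% = DMSO wells and 100% = unlabeled Bim-BH3 peptide competitor; inhibitors lower millipolarization by displacing the labeled peptide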
Target sequence (Q07817 whole entry, looked up): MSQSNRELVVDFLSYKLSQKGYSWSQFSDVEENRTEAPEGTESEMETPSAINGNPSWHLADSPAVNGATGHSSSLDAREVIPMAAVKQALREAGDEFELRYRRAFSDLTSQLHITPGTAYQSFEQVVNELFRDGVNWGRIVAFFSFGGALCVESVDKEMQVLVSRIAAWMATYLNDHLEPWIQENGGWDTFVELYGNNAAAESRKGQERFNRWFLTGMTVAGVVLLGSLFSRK
EBV gp42 inh = Epstein-Barr virus gp42 inhibitors, primary screen, biochemical, uHTS, fluorescence polarization; 220,000 tested, 0.42% active; Fluorescence polarization binding assay, mP read-out; AID 1085, 2008; inhibition, % (tested at 21.74 µM); in the data active = inhibition above about 50%
GLD-1 TGE inh = GLD-1/TGE RNA complex disruptors, primary screen, biochemical, fluorescence polarization | purified GLD-1 + fluorescein TGE RNA | inhibition, % at 5.96 µM | 320,000 tested, 0.44% active | AID 2280, 2010;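 active = percent inhibition above a per-plate cutoff, the plate mean of test compounds plus 3 SD, cut at about 30% in these data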;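 also: 0% = DMSO wells with GLD-1 and probe and 100% = wells lacking GLD-1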
MEX-5 binding = MEX-5 zinc finger RNA-binding disruptors – biochemical, C. elegans, fluorescence polarization, MLPCN library, primary screen; 300,000 tested, 0.38% active; activity score (negative = inhibition of binding), % at 10 µM; MEX-5/FITC-TCR2 RNA binding; stronger effect = lower value;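 active = inhibition past about -25% in most replicates, and total fluorescence under double the plate's negative control median, limit read from the data; inconclusive = replicates evenly split on the limit, or fluorescence at least double controls; inactive = too little inhibition in most replicates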;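 also: 0% = DMSO and -100% = 5 µM competing unlabeled TCR2 RNA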
E coli Lon conf = E. coli Lon protease inhibitor retest, confirmation, biochemical, fluorescence polarization | shares compounds with E coli Lon inh | purified E. coli Lon | inhibition, % at 7.94 µM | 1,400 tested, 31% active; in the data active = inhibition above about 16%;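 also: 0% = enzyme with probe and DMSO and 100% = no enzyme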
* hit, by the source's call; ? = inconclusive; . = not tested or not shown; + = active, no number.

SMILES	MCL1-BIM inh	E coli Lon inh	Bcl-xL primary	EBV gp42 inh	GLD-1 TGE inh	MEX-5 binding	E coli Lon conf
Cc1cccc(N2N=C(C(=O)O)CCC2=O)c1	1	37*	5	.	-1	0	2
O=C(CC1CCCCC1)NC1CCCC1	2	6	2	1	-6	-3	.
c1cc2ccc3ccc(CN4CCOCC4)c4ccc(c1)c2c34	6	17*	7	-7	10	0	2
O=C(NCc1cc(Cl)cc(Cl)c1)c1csc([C@@H]2C[C@H](O)[C@@H](CO)O2)n1	.	-6	.	.	.	.	.
O=C(CN1C(=O)S/C(=C\C=C\c2ccccc2)C1=O)Nc1ccccc1C(=O)O	18	-1	13	-4	2	-5	.
Cc1cc(C)c2nc(N(CCN(C)C)C(=O)c3ccc4ccccc4c3)sc2c1	0	20*	-2	.	0	-1	-4
COc1ccc(N2C(=O)c3cccc4c(N(C)CCO)ccc(c34)C2=O)cc1	.	67*	.	.	.	?	22*
COc1cccc2c1C(=O)c1c(O)c3c(c(O)c1C2=O)C[C@@](O)(C(C)=O)C[C@@H]3O[C@H]1C[C@H](N)[C@H](O)[C@H](C)O1	.	+	.	+	.	.	+
Cc1c(N=Cc2ccco2)c(=O)n(-c2ccccc2)n1C	7	0	7	-17	-2	1	.
Cn1cc([N+](=O)[O-])c(C(=O)Nc2ccn(C34CC5CC(CC(C5)C3)C4)n2)n1	-2	31*	-7	7	3	0	-11
CC(C)(C)OC(=O)C[C@H]1C/C=C\C[C@H](CC(=O)N(CCO)Cc2ccccc2)C(=O)N[C@H](C(C)(C)C)COC1=O	.	3	.	.	0	.	.
CCn1c(CC(=O)Nc2ccccc2F)nnc1SCC(=O)NC1CCCC1	-1	17*	-6	.	0	1	5
Cc1ccc2cccc(N)c2n1	8	31*	4	5	9	.	1
Nc1nc(-c2ccco2)c(-c2ccco2)s1	25	2	18	-13	2	-1	.
O=C1NC2=C(C(=O)CCC2)C(c2ccccc2[N+](=O)[O-])N1 (stereo not given)	51*	25*	51*	.	24	-10	-7
Cc1ccc(S(=O)(=O)NCc2ccc3c(c2)cc(C)n3C)cc1	15	16*	15	-2	25	4	-2
Cc1ccccc1/C=C1\SC(=S)N(/N=C/c2cc([N+](=O)[O-])ccc2O)C1=O	26	-6	6	-20	-5	0	.
Cc1ccc(CCNC(=O)C2CCCN(S(=O)(=O)c3c(C)noc3/C=C/N(C)C)C2)cc1 (stereo not given)	-36	-48	-23	3	-42	.	.
CC(=O)c1ccc2noc(-c3ccc(Cl)cc3)c2c1	2	-5	3	-9	7	1	.
O=C(CN(Cc1ccco1)S(=O)(=O)c1cccs1)Nc1ccccc1C(F)(F)F	12	17*	8	-18	-1	1	-1
CC(=O)NC(CC(=O)OCC(=O)c1ccc(NC(=O)CC(C)C)cc1)c1ccccc1 (stereo not given)	-4	0	1	.	0	.	.
CCOC(=O)c1ccc(NC(=O)CSc2nnc(C)n2-c2ccccc2)cc1	11	14*	5	-11	0	-1	8
Cc1[nH]n(C(N)=S)c(=O)c1N=Nc1cccc([N+](=O)[O-])c1C	11	4	6	.	-2	-6	.
c1ccc(COc2ccc3nocc3c2)cc1	10	0	4	.	6	-3	.
CCC(NC(=O)Nc1ccc(O)cc1)(C(F)(F)F)C(F)(F)F	14	16*	10	-15	11	.	11
SMILES	MCL1-BIM inh	E coli Lon inh	Bcl-xL primary	EBV gp42 inh	GLD-1 TGE inh	MEX-5 binding	E coli Lon conf
CC(Sc1ccc(S(=O)(=O)N(C)C)cn1)C(=O)NC1CCCC1 (stereo not given)	6	25*	5	.	6	.	-34
O=C(/C=C/c1ccc(OC(F)F)cc1)OCC(=O)N1CCc2ccccc21	-21	17*	-12	.	0	-1	2
CN(C)c1ccc2nc3ccc(=O)cc-3sc2c1	.	40*	.	.	.	.	44*
O=C(CS(=O)(=O)c1cn(Cc2ccc(Cl)cc2)c2ccccc12)N1CCCCC1	25	17*	30*	-10	7	0	5
CN(C)C(=O)CCc1ccc2c3c([nH]c2c1)[C@]1(CCC2CCCC2)[C@@H](C(=O)N2CCOCC2)C[C@H](CC(=O)NCCC2=CCCCC2)C(=O)N1CC3	.	3	.	.	.	.	.
CCN(CC)S(=O)(=O)c1ccc2nnn(OCC(=O)Nc3cccc(C#N)c3)c2c1	7	18*	5	-15	1	1	-5
Cc1cc(NC(=O)CCC(=O)N(Cc2ccco2)C2(C(=O)NC3CCCCC3)CCCCC2)no1	-2	21*	-1	.	-4	-2	-3
Cc1cc(Br)cn2c(Cc3ccsc3)c(-c3ccc(Cl)cc3)nc12	.	17*	.	.	.	.	30*
CCOCCCNC(=O)C(NC(=O)CNC(C)=O)c1ccc(Cl)cc1 (stereo not given)	2	-2	3	-11	0	-3	.
Cc1cc(C(=O)COC(=O)c2cccc(O)c2)c(C)n1C1CC1	0	28*	-1	.	6	.	-34
O=C(CCNC(=O)c1ccc(Br)cc1)Nc1ccc(S(=O)(=O)Nc2ncccn2)cc1	-14	0	-12	.	-3	0	.
O=C1C=C(N(CCO)Cc2ccccc2)c2ccccc2C1=O	.	1	.	-14	.	-1	.
COC(=O)C1=C(C(=O)OC)C2C(C)=CC(C)=CN2C(C(=O)OC)=C1C(=O)OC (stereo not given)	24	20*	23	0	14	-7	13
Cc1cc(C)n2nc(SCC(=O)c3c(N)n(CC(C)C)c(=O)n(C)c3=O)nc2n1	3	-5	5	-6	-1	1	.
COc1cc(C(=O)N/N=C/c2sc(N3CCOCC3)nc2-c2ccccc2)cc(OC)c1OC	3	17*	3	-4	2	5	7
O=C1ON=C(c2ccccc2)/C1=C/c1cccnc1	.	17*	.	8	.	.	3
Cc1ccccc1OCc1nnc(SCC(=O)NCc2ccco2)n1C	4	1	1	5	5	0	.
O=C(CSc1n[nH]c(=O)n1Cc1ccco1)Nc1ccccc1Cl	3	-5	9	-29	-2	0	.
Cc1ccc(N2CC(NS(=O)(=O)c3cccs3)CC2=O)cc1 (stereo not given)	-3	-4	0	.	-1	-2	.
COc1ccc(C2=CC(c3ccc(F)cc3)n3nnnc3N2)cc1 (stereo not given)	-2	38*	4	8	1	-4	-13
